Compound activity from PubChem BioAssay.
Shown are actives, neighbours in structure and some others; about 19% of the full set was active somewhere.
IL1B secr inh: inflammasome signaling inhibition, IL-1 beta readout; AID 743279; THP-1 LPS/ATP IL-1B secretion, AlphaLISA, 16 h; hits give low values; hit rate 4.7% among 360,000; activity change, % at 57.5 µM; in the data active = activity change below about -50%; inconclusive = mostly about -30% to -49%
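THP-1 cells pretreated 1 hr with compounds (up to 57.5 uM final), then stimulated with LPS (250 ng/mL final) plus ATP (1.25 mM final); secreted IL-1B measured by AlphaLISA after 16 hr, decreased signal indicating inhibition.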
HT1080-NT tox: kills 2HG-producing HT-1080-NT fibrosarcoma cells | HT-1080-NT fibrosarcoma viability, CellTiter-Glo ATP luminescence, 48 h | Potency, µM (top dose mostly 46.1 µM), inactives show at the highest dose activity, negative = less viability, usual class: cytotoxic | hit rate 1.6% among 360,000 | AID 686970;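 note: NT is the 2HG producing partner of a matched IDH1 knockdown line; potency is the fitted concentration of half-maximal effect; 0% = DMSO-treated cells and -100% = media-only wells without cells; nearly all actives have a fitted effect of over 55% in size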
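Viability by CellTiter-Glo luminescence after 48 h compound exposure at 37C of HT-1080-NT cells (750/well, RPMI, 5% FBS). % activity scaled between DMSO wells and medium-only wells, then curve-fitted and categorized by curve class.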
TDP1 cell CPT: DT40-hTDP1 cell growth loss with CPT. chicken DT40 Tdp1-/-;hTDP1 cells + 20 nM CPT, ATP luminescence, 48 h. Potency, µM (titrated, usually from 46.2 µM), for the others: at the top dose activity change, negative = growth inhibition, hits mostly inhibitors. hit rate 12% among 420,000. AID 686979; note: potency is the fitted concentration of half-maximal effect; nearly all actives have a fitted effect of over 55% in size
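Cell growth measured by CellTiter-Glo luminescence after a minimum 48 h, 37 C compound exposure with 20 nM CPT in Tdp1-knockout DT40 cells stably expressing hTDP1, seeded 400/well; qHTS titration format.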
DT40 TDP1 no CPT: qHTS for Inhibitors of human tyrosyl-DNA phosphodiesterase 1 (TDP1): qHTS in cells in absence of CPT | Potency, µM (highest dose often 46.2 µM), inactives show top-dose activity change, negative = growth inhibition, actives largely listed as inhibitors | hit rate 15% among 420,000 | AID 686978, 2013 | DT40 Tdp1-/- hTDP1 cells, no CPT, ATP luminescence, 48 h; note: potency is the fitted concentration of half-maximal effect; nearly all actives have a fitted effect of over 55% in size
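Chicken DT40 Tdp1-/- cells complemented with human TDP1, screened without camptothecin (DMSO vehicle only), 400 cells/well. Compounds pin-transferred, cells incubated at 37 °C for at least 48 hr. Growth read as ATP-dependent luminescence (CellTiter-Glo, 30 min at RT).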
HT1080 IDH1KD tx: kills HT-1080 cells with IDH1 knockdown; HT-1080 IDH1 knockdown viability, ATP luminescence, 48 h; Potency, µM (series often up to 46.1 µM), without a hit: at the highest dose activity, negative = toxicity, actives largely listed as cytotoxic; hit rate 2% among 360,000; AID 686971;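 note: potency is the fitted concentration of half-maximal effect; 0% = DMSO wells and -100% = cell-free medium wells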
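CellTiter-Glo luminescence after 48 h compound exposure at 37 degrees C of IDH1-knockdown HT-1080 cells in 5% FBS RPMI. %Activity scaled between DMSO wells and cell-free media wells, with curves fitted and assigned curve classes.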
Numbers without * were called inactive; [ ] = another dose, or the depositor's remark. Unless noted, calls come from the whole dose curve; as a rule, active = well fitted curve in the direction sought with a large enough effect; inconclusive = small, poorly fitted or top-dose-only effect, or another doubt; inactive = no such curve, though single readings can be large; an effect the other way counts as inactive or inconclusive. Unless noted, % is set by controls: 0 for no effect and ±100 for the full control effect.

Cc1ccc(C)c(Cn2c(=O)n(CCC(=O)NCc3ccco3)c(=O)c3ccccc32)c1 was read as IL1B secr inh 19, HT1080-NT tox -1%, TDP1 cell CPT 17%, DT40 TDP1 no CPT -20% and HT1080 IDH1KD tx -1%.
O=C(c1ccc(Br)cc1)c1cc([N+](=O)[O-])ccc1N1CCOCC1 was read as IL1B secr inh 39, HT1080-NT tox 5.2µM*, TDP1 cell CPT 0.82µM*, DT40 TDP1 no CPT 1.5µM* and HT1080 IDH1KD tx 5.8µM*.
`CCN(CC)Cc1ccc(Nc2ccnc3cc(Cl)ccc23)cc1O` gave TDP1 cell CPT 7.3µM* and DT40 TDP1 no CPT 6.5µM*.
COc1ccc(N/N=C(\C=N\O)C(=O)c2ccc(OC)cc2)cc1 was read as IL1B secr inh 17, HT1080-NT tox inconclusive, TDP1 cell CPT 2.6µM*, DT40 TDP1 no CPT 2.9µM* and HT1080 IDH1KD tx inconclusive.
For COc1ccccc1NCc1cccn1-c1nnc(N2CCOCC2)s1 the results were TDP1 cell CPT -22% and DT40 TDP1 no CPT -24%.
`CCN(CC)Cc1c(C(=O)N/N=C/c2c(Cl)cccc2Cl)nnn1-c1nonc1N` gave IL1B secr inh 6, HT1080-NT tox 6%, TDP1 cell CPT 11%, DT40 TDP1 no CPT -24% and HT1080 IDH1KD tx 6%.
Screening CC(=O)c1cccc(N(CC(=O)NC2CCCC2)C(=O)c2csnn2)c1 returned IL1B secr inh 10, HT1080-NT tox 8%, TDP1 cell CPT -6%, DT40 TDP1 no CPT 3% and HT1080 IDH1KD tx 12%.
`O=c1c2c(n3nnnc3n1Cc1ccccc1)-c1ccccc1CC21CCCC1` gave IL1B secr inh 14, HT1080-NT tox 8%, TDP1 cell CPT -29%, DT40 TDP1 no CPT inconclusive and HT1080 IDH1KD tx 6%.
For C[C@@H]1ON(C)[C@H]2C[C@H]3c4[nH]c5ccc(-c6ccc7c(c6)OCO7)cc5c4CCN3C(=O)[C@@H]12 the results were IL1B secr inh 0, HT1080-NT tox inconclusive, TDP1 cell CPT 13µM*, DT40 TDP1 no CPT 9.2µM* and HT1080 IDH1KD tx inconclusive.
For Cc1cc(C)nc(SSc2nc(C)cc(C)n2)n1 the results were IL1B secr inh 7, HT1080-NT tox inconclusive, TDP1 cell CPT inconclusive, DT40 TDP1 no CPT inconclusive and HT1080 IDH1KD tx inconclusive.
Cc1ccc(F)cc1NC(=O)Cn1c(C)cc(C)c(C#N)c1=O was read as TDP1 cell CPT 21µM* and DT40 TDP1 no CPT 2%.
Cc1ccc(-c2ccc(C3C(C#N)=C(N)Oc4n[nH]c(C)c43)o2)cc1 (configuration not stated) was read as IL1B secr inh 2, HT1080-NT tox -20%, TDP1 cell CPT inconclusive, DT40 TDP1 no CPT inconclusive and HT1080 IDH1KD tx -15%.
O=C(CCC(=O)c1ccccc1)NCc1ccccc1 was read as IL1B secr inh 13, HT1080-NT tox -5%, TDP1 cell CPT -6%, DT40 TDP1 no CPT 17% and HT1080 IDH1KD tx 4%.
Cc1ccc(-n2c(C)cc(C(=O)NS(=O)(=O)c3ccc(C)cc3)c2C)cc1 was read as IL1B secr inh 7, HT1080-NT tox -6%, TDP1 cell CPT -19%, DT40 TDP1 no CPT inconclusive and HT1080 IDH1KD tx -4%.
CCOC1(OCC)C(c2ccc(N)cc2)C(C#N)(C#N)C1(OCC)OCC (configuration not stated) was read as IL1B secr inh -7, HT1080-NT tox 8%, TDP1 cell CPT -19%, DT40 TDP1 no CPT -27% and HT1080 IDH1KD tx 0%.
COc1cc(NC(=O)Nc2nnc(N3CCCCCC3)s2)cc(OC)c1 was read as TDP1 cell CPT 23µM* and DT40 TDP1 no CPT 16µM*.
`N#Cc1cccc(NC(=O)COC(=O)c2ccc[n+]([O-])c2)c1` gave IL1B secr inh 10, HT1080-NT tox 2%, TDP1 cell CPT 16%, DT40 TDP1 no CPT -6% and HT1080 IDH1KD tx 15%.
`COCCN(Cc1cccs1)S(=O)(=O)c1ccc(-c2ccc(=O)[nH]n2)s1` gave IL1B secr inh 12, HT1080-NT tox 16%, TDP1 cell CPT -25%, DT40 TDP1 no CPT 3% and HT1080 IDH1KD tx 2%.
Screening CCOC(=O)C1=C(N)OC2=C(C(=O)CC(C)C2)C1c1cccnc1 (configuration not stated) returned IL1B secr inh 15, HT1080-NT tox 5%, TDP1 cell CPT 16%, DT40 TDP1 no CPT -19% and HT1080 IDH1KD tx 9%.
Screening Cc1ccc(CN2CCSc3ccc(C(=O)N4CCN(c5ncccn5)CC4)cc32)cc1 returned IL1B secr inh -62*, HT1080-NT tox 4%[9.24 µM], TDP1 cell CPT 21µM*, DT40 TDP1 no CPT 16µM* and HT1080 IDH1KD tx 9%.
CCc1ccccc1OC[C@@H](O)CN[C@H]1CCCc2ccccc21 was read as IL1B secr inh inconclusive, HT1080-NT tox inconclusive, TDP1 cell CPT 16µM*, DT40 TDP1 no CPT 6µM* and HT1080 IDH1KD tx inconclusive.
For COc1cccc(/C=C2\C(=O)N(c3cccc(C)c3)C(=O)c3ccccc32)c1 the results were IL1B secr inh inconclusive, HT1080-NT tox 3%, TDP1 cell CPT 26µM*, DT40 TDP1 no CPT inconclusive and HT1080 IDH1KD tx 9%.
O=C(Nc1c2c(nn1-c1ccc(Cl)cc1)CS(=O)(=O)C2)c1cccc(F)c1 was read as TDP1 cell CPT 21µM* and DT40 TDP1 no CPT 18µM*.
For CCOC(=O)c1ccc(NC(=O)CN2C(=O)NC3(CCCCCCC3)C2=O)cc1 the results were IL1B secr inh 0, HT1080-NT tox inconclusive, TDP1 cell CPT 15µM*, DT40 TDP1 no CPT inconclusive and HT1080 IDH1KD tx inconclusive.
For Cc1cccc2sc(N(CCN(C)C)C(=O)C3CCN(S(=O)(=O)c4cccs4)CC3)nc12 the results were IL1B secr inh -61*, HT1080-NT tox -9%, TDP1 cell CPT inconclusive, DT40 TDP1 no CPT 18µM* and HT1080 IDH1KD tx -11%.
COc1ccc(Cl)cc1NC(=O)CN(C)C(=O)c1cc2c(F)cccc2s1 was read as IL1B secr inh 39, HT1080-NT tox inconclusive, TDP1 cell CPT 10µM*, DT40 TDP1 no CPT 6.5µM* and HT1080 IDH1KD tx inconclusive.
